Screens deposited in PubChem BioAssay by National Center for Advancing Translational Sciences (NCATS).
HP1b chromo inh: inhibitors of HP1-beta chromodomain binding to methylated histone tails. P83916. AlphaScreen HP1-beta / biotin-H3K9me3 peptide binding. Potency, µM (series often up to 114 µM), for inactives: at the top dose activity change, negative = inhibition, usual class: inhibitors. 0.56% of 390,000 active. AID 540317; note: potency is the fitted concentration of half-maximal effect; nearly all actives have a fitted effect of over 70% in size
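HP1-beta protein (50 nM final) preincubated 30 min at room temperature with biotinylated H3(1-18)K9me3 peptide (50 nM) in PBS pH 7.4, 0.01% Tween-20, then compound added for 30 min. AlphaScreen streptavidin donor/nickel chelate acceptor beads (10 ug/mL final), 30 min dark, luminescence read.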
BAZ2B block: blocks human BAZ2B. AlphaScreen BAZ2B-H3K14Ac peptide displacement. Potency, µM (top dose mostly 114 µM), inactives show top-dose activity change, negative = inhibition, usual class: inhibitors. 4.4% of 360,000 active. Q9UIF8. AID 504333; note: potency is the fitted concentration of half-maximal effect; % is set by controls: 0 for no effect and ±100 for the full control effect; nearly all actives have a fitted effect of over 60% in size
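AlphaScreen displacement of biotin-H3(5-23)K14Ac peptide (50 nM final) from BAZ2B (50 nM final) in PBS pH 7.4, 0.01% Tween-20; complex preformed 30 min RT, then compounds (top 110 uM) 30 min RT, beads 20 min dark.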
L3MBTL1 inh: L3MBTL1 (human) inhibition; AlphaScreen L3MBTL1–H3K9me1 peptide binding; Potency, µM (doses to about 57.1 µM), inactives show top-dose activity, negative = inhibition, hits mostly inhibitors; AID 485360; 0.66% of 230,000 active; Q9Y468; note: potency is the fitted concentration of half-maximal effect; % is set by controls: 0 for no effect and ±100 for the full control effect; nearly all actives have a fitted effect of over 60% in size
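L3MBTL1 (50 nM) pre-complexed 30 min with biotinylated H3(1-15)K9me1 peptide (75 nM), then compounds added for 30 min at room temperature; AlphaScreen streptavidin donor/nickel chelate acceptor beads (10 ug/mL final) read after 30 min dark incubation.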
G9a inh-1: G9a (human) methyltransferase inhibition; Q96KQ7; G9a H3K9 monomethylation, AlphaScreen, 2 h; Potency, µM (series often up to 102 µM), without a hit: at the highest dose activity, negative = inhibition, most hits filed as inhibitors; 8.8% of 350,000 active; note: potency is the fitted concentration of half-maximal effect; % is set by controls: 0 for no effect and ±100 for the full control effect; nearly all actives have a fitted effect of over 75% in size
Target sequence (Q96KQ7 913-1193 limits assumed): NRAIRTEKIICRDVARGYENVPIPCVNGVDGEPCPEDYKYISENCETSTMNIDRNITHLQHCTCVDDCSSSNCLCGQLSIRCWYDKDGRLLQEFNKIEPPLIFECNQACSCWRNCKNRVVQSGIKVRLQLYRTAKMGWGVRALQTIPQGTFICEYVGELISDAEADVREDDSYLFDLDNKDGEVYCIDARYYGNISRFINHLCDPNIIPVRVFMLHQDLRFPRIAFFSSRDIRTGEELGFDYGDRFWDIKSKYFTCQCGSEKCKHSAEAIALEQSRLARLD
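Using a bead-based AlphaScreen, monomethylated H3K9 product from 2 h room-temperature reactions (G9a 20 nM, peptide 500 nM, SAM 20 uM) was detected with 0.5 ug/mL rabbit anti-H3K9me1 antibody.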
PI5P4Ka inh: PI5P4K alpha (human) kinase inhibition. P48426. PI5P4Kalpha enzyme, ADP-Glo luminescence, 60 min; hits give low values. max response, %. 1.2% of 330,000 active; active = max response of -50% or lower; inconclusive = between -30% and -50%; inactive = -30% or higher; note: value at the top dose of about 77 µM; % is set by controls: 0 for no effect and ±100 for the full control effect
Target sequence (P48426 whole entry, looked up): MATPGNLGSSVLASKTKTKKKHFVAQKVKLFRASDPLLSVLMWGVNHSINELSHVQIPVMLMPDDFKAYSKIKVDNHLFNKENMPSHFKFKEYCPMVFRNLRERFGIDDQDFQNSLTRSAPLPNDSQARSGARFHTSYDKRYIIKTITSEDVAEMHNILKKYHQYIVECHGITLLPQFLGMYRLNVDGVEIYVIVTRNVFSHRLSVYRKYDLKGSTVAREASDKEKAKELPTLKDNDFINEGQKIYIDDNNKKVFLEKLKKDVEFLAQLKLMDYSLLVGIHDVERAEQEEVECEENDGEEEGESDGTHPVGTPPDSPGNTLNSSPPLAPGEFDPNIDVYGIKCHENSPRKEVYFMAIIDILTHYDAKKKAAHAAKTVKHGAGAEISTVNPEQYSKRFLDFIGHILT
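Single end-point luminescence (ADP-Glo) quantified ADP from PI5P4Kalpha turnover; ATP 5 microM final, 1 h at RT, 0.1% CHAPS and 0.28 mM EGTA in HEPES pH 7.4.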
JMJD2A Tudor inh: inhibitors of human JMJD2A Tudor domain. AID 504339. AlphaScreen JMJD2A-Tudor / H3K4me3 peptide binding. O75164. 4.4% of 390,000 active. Potency, µM (titrated, usually from 114 µM), inactives show at the highest dose activity change, negative = inhibition, actives largely listed as inhibitors; note: potency is the fitted concentration of half-maximal effect; % is set by controls: 0 for no effect and ±100 for the full control effect; nearly all actives have a fitted effect of over 50% in size
JMJD2E inh: JMJD2E (human) demethylase inhibition, confirmation. Recombinant JMJD2E, FDH-coupled NADH fluorescence (FDH is formaldehyde dehydrogenase). Potency, µM (titrated, usually from 56.8 µM), for the others: at the highest dose activity change, negative = inhibition, usual class: inhibitors. 93% of 140 active. shares compounds with JMJD2A Tudor inh
FDH inh: FDH (Pseudomonas putida) inhibition counter-screen. shares compounds with JMJD2A Tudor inh. 10% of 140 active. FDH enzyme assay, NADH fluorescence kinetic. AID 2680. Potency, µM (highest dose often 56.7 µM), without a hit: at the top dose activity, negative = inhibition, usual class: inhibitors
G9a inh-2: inhibits human G9a histone lysine methyltransferase, hit confirmation | AID 588344 | shares compounds with JMJD2A Tudor inh | G9a H3K9 monomethylation, AlphaScreen, 2 h | Potency, µM, most hits filed as inhibitors | 89% of 370 active; note: potency is the fitted concentration of half-maximal effect; nearly all actives have a fitted effect of over 65% in size
Starred values were filed as active, the others as inactive; u = inconclusive; x = no result given; [ ] = another dose, or the depositor's remark. Rows were chosen to be rich in hits. Some 11% of all compounds tested hit in one or more screens of this group. Unless noted, calls come from the whole dose curve; as a rule, active = well fitted curve in the direction sought with a large enough effect; inconclusive = small, poorly fitted or top-dose-only effect, or another doubt; inactive = no such curve, though single readings can be large; an effect the other way counts as inactive or inconclusive.

SMILES	HP1b chromo inh	BAZ2B block	L3MBTL1 inh	G9a inh-1	PI5P4Ka inh	JMJD2A Tudor inh	G9a inh-2	others
O=C(CN1N=C(c2ccccc2)CCC1=O)NCc1ccc(F)cc1Cl	26%	-2%	x	3%[59 µM]	x	-7%	x
Cc1cc(O)c(C(c2ccccc2)N2CCN(c3ccccc3)CC2)c(=O)n1Cc1ccco1 (centres undefined)	20%[57 µM]	-12%	x	u	x	-28%	x
CN(C)c1ccc(NC(=O)C2(c3cccs3)CCOCC2)cc1	-15%	40µM*	x	2.8µM*	x	u	7.1*
COc1ccc(OC)c(NC(=O)c2c(NCc3ccc(C)o3)sc3c2CCCCC3)c1	u	-37%	x	1.6µM*	x	35µM*	5.1*
Cc1nn(-c2ccccn2)c2c1C(=O)C(Br)CC2 (centres undefined)	u	x	x	1.3µM*	u	13µM*	0.25*
Oc1ccc(CN2CCCc3ccccc32)c2cccnc12	u	35µM*	28µM*	1.6µM*	-21	u	x	JMJD2E inh=1.3µM*;FDH inh=-27%
O=C(CNC(=O)OCc1ccccc1)Nc1ccc(F)cc1	16%	3%	4%	u	0	u	u
COc1ccc(-c2nc3cc(NC(=O)Cc4ccc(Cl)cc4)ccc3o2)cc1OC	-1%	-1%	x	u	x	-24%	x
CCOc1ccc(N/C=C/C(=O)c2ccc(OC)c(OC)c2)cc1	22%	-4%	3%	21%	2	-13%	x
COc1ccc(-n2nnnc2SCC(=O)NCCc2ccccc2)cc1	14%	-8%	x	4%[59 µM]	x	-11%	x
CCN(c1ccc(NC(=O)COC(=O)c2ccc(S(=O)(=O)N3CCCC3)cc2)cc1)C(C)C	16%	3%	x	u	x	-12%	2.2*
NC(=S)NN=C1CCC2(CCCCC2)CC1	18%	x	x	x	3	-16%	x
COc1ccccc1Nc1nc(N)nc(CN2CCN(Cc3ccc4c(c3)OCO4)CC2)n1	21%	u	11%	17%[12.7 µM]	3	-18%	x
CCOc1ccc(NC(=O)CN2CCN(CC(=O)c3ccc(OC)c(OC)c3)CC2)cc1	0%	8%	x	2.5µM*	-17	u	45*
CCNC(=S)Nc1ccc(S(=O)(=O)Nc2cc(C)nc(C)n2)cc1	29%	-6%	-2%	-49%	5	-6%	x
CCOC(=O)C1CCCN(CC(=O)NC2CC2)C1 (centres undefined)	18µM*	32µM*	2%	1.6µM*	x	5µM*	45*
O=C(N/N=C\c1ccncc1)c1ccccc1O	18%	-8%	x	-2%	-3	-10%	x
CCOc1ccc(NC(=O)CN2CCN(CC(=O)c3ccc(OCC)cc3)CC2)cc1	46%	8%	1%[11.4 µM]	2.8µM*	1	u	5.6*
CCn1cnc2cc(NCc3cccc(OC)c3O)ccc21	7%	u	x	u	x	-36%	0.28*
CCN(Cc1ccncc1)Cc1c(O)ccc2ccccc12	u	-29%	-12%	1.4µM*	-1	79µM*	0.36*
O=C(c1ccccc1Cl)N1CCN(CCc2ccccn2)CC1	35%	u	x	u	x	-10%	x
CCOc1ccc(S(=O)(=O)Nc2nc3ccccc3nc2N2CCN(C)CC2)cc1	30%	-28%	x	u	2	-12%	u
CC(C)N=C(N)/N=C(\N)Nc1ccc(Cl)cc1	x	x	x	13%[21.5 µM]	x	x	x
CN(C)C1=NC[C@H](Cc2ccccc2)N1CCCC1CCCC1	32%	u	12%	u	6	-26%	2.8*
CC(=O)N1CCC2(CCCN(C(=O)Nc3cccc(C#N)c3)C2)CC1	x	x	x	-1%[12.7 µM]	x	x	x
SMILES	HP1b chromo inh	BAZ2B block	L3MBTL1 inh	G9a inh-1	PI5P4Ka inh	JMJD2A Tudor inh	G9a inh-2	others
COc1cccc(CNC(=O)Cn2ncn3nc(-c4cccs4)cc3c2=O)c1	15%	-26%	x	u	x	-17%	x
CC1=NN(c2nc3ccccc3[nH]2)C(=O)C1Cc1ccccc1 (centres undefined)	35%	22µM*	20µM*	u	-29	50µM*	x	JMJD2E inh=5.8µM*;FDH inh=u
CCOC(=O)N1CCc2c(sc(NCc3cccc(F)c3)c2C(=O)Nc2ccc(OCC)cc2)C1	-13%	u	x	2µM*	x	u	3.6*
COc1ccc(OC)c(NC(=O)c2c(NCc3ccc(OC)c(OC)c3)sc3c2CCC3)c1	-6%	-22%	x	u	x	u	x
COc1ccc(NCc2nnc(SCC(=O)c3ccc(OC)cc3)n2C)cc1	18%	-1%	x	u	0	56µM*	11*
CCOC(=O)c1cnc(-n2nc(C)cc2C)nc1Nc1ccc(N(C)C)cc1	u	1.8µM*	3.2µM*	0.89µM*	-2	1.1µM*	1.6*
Cc1ccc(NC(=O)CN2C(=O)c3ccccc3C2=O)c(C)c1	23%	-4%	-1%	u	3	-7%	x
CC(C)c1ccc(S(=O)(=O)N2CCN(CCC(=O)Nc3ccc(N(C)C)cc3)CC2)cc1	u	22µM*	-7%[11.4 µM]	1µM*	6	35µM*	2*
Cc1ccc(NC2CCCN(C(=O)c3cn4cc(Cl)ccc4n3)C2)cc1C (centres undefined)	24%	u	x	u	3	1%	32*
CCOc1ccccc1N1Cc2cc(C)c(C)cc2C1	13%	-35%	-7%	u	-18	-35%	x
CCOc1cccc(C2C=C(c3ccc4c(c3)OCO4)NC(c3ccccc3F)N2)c1O (centres undefined)	2%[57 µM]	x	x	x	x	u	x
Nc1nnc(-c2cccc(F)c2)s1	-24%	-11%	-2%	-27%	0	-17%	x
CCOC(=O)C1CCN(Cc2ccc(O)c3ncccc23)CC1	-12%	4µM*	28µM*	4µM*	x	10µM*	x	JMJD2E inh=13µM*;FDH inh=u
